Measured potencies and affinities stand elsewhere.
What was measured:
[1] = test system: Klebsiella pneumoniae; conditions: Concentration 20 uM; ASSAY_TEST Inhibition of Bacterial Growth; detection method Absorption (OD600); MEDIA CAMHB; plate type 384well; NBS; CORNING #3640; time 18 hr
[2] = test system: Candida albicans; conditions: 20 µM
[3] = test system: Cryptococcus neoformans; conditions: Concentration 20 uM; ASSAY_TEST Inhibition of Fungal Growth; detection method Resazurin; Absorption (OD600-OD570); plate type 384well; NBS; CORNING #3640

Row | SMILES | Inhibition [1] [%] | Inhibition [2] [%] | Inhibition [3] [%]
1 | Cl.O.OC[C@H]1O[C@@H](n2cnc3c(N[C@H]4CCC[C@@H]4O)ncnc32)[C@@H](O)C1O (some centres not stated) | 8.61 | 3.02 | -2.1
2 | C#C[C@]1(O)CC[C@H]2[C@@H]3CCC4=CC(=O)CC[C@@H]4[C@H]3CC[C@@]21CC [LEVONORGESTREL] | 13.61 | 3.12 | 2.67
3 | CN(CCO)CC(O)Cn1cnc2c1c(=O)n(C)c(=O)n2C.O=C(O)c1cccnc1 (configuration not stated) [XANTHINOL NIACINATE] | 12.07 | 0.26 | -2.36
4 | CC(COc1ccccc1Cc1ccccc1)N1CCCCC1.O=P(O)(O)O (configuration not stated) | 14.21 | 3.69 | 0.43
5 | CC(C)(C(=O)O)c1ccc(C(O)CCCN2CCC(C(O)(c3ccccc3)c3ccccc3)CC2)cc1.Cl (configuration not stated) [FEXOFENADINE HYDROCHLORIDE] | 13.11 | 1.18 | -7.41
6 | CC(C)Cc1ccc(C(C)C(=O)O)cc1 (configuration not stated) [IBUPROFEN] | -1.68 | 13.3 | -3.38
7 | C[C@H](CS)C(=O)N1CCC[C@H]1C(=O)O [CAPTOPRIL] | 9.36 | 2.59 | 1.67
8 | COCCCC/C(=N\OCCN)c1ccc(C(F)(F)F)cc1.O=C(O)/C=C\C(=O)O [FLUVOXAMINE MALEATE] | 6.46 | 2.11 | -8.17
9 | NC(=O)N1c2ccccc2C=Cc2ccccc21 [CARBAMAZEPINE] | 5.59 | 4.45 | -2.39
10 | CC1(C)O[C@@H]2C[C@H]3[C@@H]4C[C@H](F)C5=CC(=O)C=C[C@]5(C)[C@H]4[C@@H](O)C[C@]3(C)[C@]2(C(=O)CO)O1 [FLUNISOLIDE] | 10.74 | 7.13 | -6.19
11 | Nc1nc2c(ncn2COCCO)c(=O)[nH]1 [ACYCLOVIR] | 6.29 | 4.6 | -1.27
12 | CC(=O)OCC(=O)[C@@]12OC(C)(C)O[C@@H]1C[C@H]1[C@@H]3C[C@H](F)C4=CC(=O)C=C[C@]4(C)[C@@]3(F)[C@@H](O)C[C@@]12C [FLUOCINONIDE] | 13.39 | -0.27 | -0.92
13 | COCC1=C(C(=O)OC(C)OC(=O)OC(C)C)N2C(=O)[C@@H](NC(=O)/C(=N\OC)c3csc(N)n3)[C@H]2SC1 (some centres not stated) [CEFPODOXIME PROXETIL] | 5.41 | 4.56 | 0.11
14 | CCCCC(=O)OC1(C(=O)CO)CCC2C3CCC4=CC(=O)CCC4(C)C3C(O)CC21C (configuration not stated) | 9.82 | 3.16 | -1.86
15 | CC12CCC(=O)C=C1CCC1C2CCC2(C)C1CCC2(O)C(=O)CO (configuration not stated) | 8.14 | 3.12 | -0.13
16 | CC1CNc2c(cccc2S(=O)(=O)N[C@@H](CCCNC(=N)N)C(=O)N2CC[C@@H](C)C[C@@H]2C(=O)O)C1 (some centres not stated) [ARGATROBAN] | 8.18 | 4.39 | -2.44
17 | CCCCC(=O)O[C@H]1CC[C@H]2[C@@H]3CCc4cc(O)ccc4[C@H]3CC[C@]12C [ESTRADIOL VALERATE] | 8.52 | 0.66 | 2.38
18 | Cc1[nH]cnc1CN1CCc2c(c3ccccc3n2C)C1=O.Cl [ALOSETRON HYDROCHLORIDE] | 15.86 | 2.6 | -5.48
19 | COc1ccc(OC)c(C(O)CNC(=O)CN)c1.Cl (configuration not stated) [MIDODRINE HYDROCHLORIDE] | 8.37 | 2.18 | -10.49
20 | O=C(NCCO[N+](=O)[O-])c1cccnc1 [NICORANDIL] | 15.28 | 1.66 | -0.1
21 | CN1CCN(C2=Nc3cc(F)ccc3Cc3ccccc32)CC1 [FLUPERLAPINE] | 11.17 | 3.99 | -6.37
22 | CCCc1nc(C(C)(C)O)c(C(=O)OCc2oc(=O)oc2C)n1Cc1ccc(-c2ccccc2-c2nnn[nH]2)cc1 [OLMESARTAN MEDOXOMIL] | 5.33 | 4.08 | -0.73
23 | CN1CC(=O)N2[C@H](c3ccc4c(c3)OCO4)c3[nH]c4ccccc4c3C[C@@H]2C1=O | 2.98 | -1.32 | -3.58
24 | CC(CCc1ccccc1)NCC(O)c1ccc(O)c(C(N)=O)c1.Cl (configuration not stated) [LABETALOL HYDROCHLORIDE] | 19.39 | 4.68 | -9.04

Source: ChEMBL document CHEMBL4513141, “CO-ADD screening of NIH (USA) - Clinical Collection” (2021)
